# Compound activity: PubChem, National Center for Advancing Translational Sciences (NCATS)
# In the library only some 4.7% were active in any assay of this set; here they are far more common.
# TRHR enhancer: qHTS for Small Molecule Agonists and Allosteric Enhancers of Human TRH Receptor: Primary Screen for Enhancers | Thyrotropin-releasing hormone receptor (Homo sapiens), P34981 | TRHR cells, fluo-8 calcium fluorescence, EC20 TRH enhancement | enhancement, % at 2 µM | 360,000 tested, 0.66% active | AID 493056, 2011; in the data active = enhancement above about 30%; also: 0% is about no effect
# Target sequence (P34981 whole entry, looked up): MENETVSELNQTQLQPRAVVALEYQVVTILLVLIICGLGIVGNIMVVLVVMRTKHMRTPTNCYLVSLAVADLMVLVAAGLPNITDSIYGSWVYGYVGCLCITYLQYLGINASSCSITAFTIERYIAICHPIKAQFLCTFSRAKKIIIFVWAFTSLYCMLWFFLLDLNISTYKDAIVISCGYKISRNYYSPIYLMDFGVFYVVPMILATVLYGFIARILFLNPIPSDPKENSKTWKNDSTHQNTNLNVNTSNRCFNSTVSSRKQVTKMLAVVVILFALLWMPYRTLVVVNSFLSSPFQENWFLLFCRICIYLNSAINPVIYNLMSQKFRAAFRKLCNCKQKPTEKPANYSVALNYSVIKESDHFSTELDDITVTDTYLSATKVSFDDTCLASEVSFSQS
#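 TRHR-expressing cells loaded with fluo-8 calcium dye were read kinetically (ex 480/em 530) during compound addition, then stimulated with an EC20 of TRH (10 nM final). Enhancement of the Gq-mediated intracellular calcium response was scored.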
# TRHR agonist: qHTS for Small Molecule Agonists and Allosteric Enhancers of Human TRH Receptor: Primary Screen for Agonists; Thyrotropin-releasing hormone receptor (Homo sapiens), P34981; TRHR cells, calcium flux fluo-8, FDSS agonist mode; activation, % at 2 µM; 360,000 tested, 0.18% active; AID 493084, 2011; also: 0% is about no effect
#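 TRHR-expressing cells, plated overnight in medium with 10% serum, were loaded with fluo-8 calcium dye at room temperature. After a 10 s baseline, library compound was pin-added and calcium release was recorded kinetically (ex 480/em 530) as agonist response.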
# D1 ag: Allosteric Agonists of the Human D1 Dopamine Receptor: qHTS. D(1A) dopamine receptor (Homo sapiens), P21728. HEK293 T-REx D1 cells, calcium flux, agonist mode. activation, % at 2 µM. 360,000 tested, 1% active. AID 504660, 2011; also: 0% is about no effect
#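 Inducible HEK293 T-REx D1 cells, force-coupled to calcium signalling, were plated at 4000 cells/well with tetracycline and held overnight at 30 C. After no-wash calcium dye loading, compound-evoked calcium rise over 180 s flagged agonists.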
# D1 antag: Antagonist of Human D 1 Dopamine Receptor: qHTS | D(1A) dopamine receptor (Homo sapiens), P21728 | 360,000 tested, 3.2% active | HEK293 TREx D1 cells, calcium flux, dopamine EC80; hits give low values | activity change, negative = inhibition, % at 10 µM; in the data active = activity change below about -30%; also: % is scaled to controls: 0 for no effect and ±100 for the full control effect
#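 Tetracycline-induced HEK293 T-REx cells with force-coupled D1 receptor were loaded with a no-wash calcium dye. Compound was added after a 10 s baseline and read kinetically for 180 s; EC80 dopamine was then added and calcium flux followed another 180 s.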
# D1 PAM: Potentiators of Human D1 Dopamine Receptor: qHTS; potentiation, % at 10 µM; HEK293 TREx D1 cells, calcium flux, dopamine EC20 potentiation; AID 504651, 2011; 360,000 tested, 0.036% active; in the data active = potentiation above about 30%; also: 0% is about no effect
# Starred values were filed as active, the others as inactive; ! = a repeat was not active. Rule as the data show it, unless noted: active = activation above about 30%; inactive = the rest.
SMILES,TRHR enhancer,TRHR agonist,D1 ag,D1 antag,D1 PAM
CN1CCN(Cc2c(O)ccc3occ(C(=O)c4ccccc4)c23)CC1,28,0,15,-77*,-11
CCOc1ccc(-c2c(C(=O)N/N=C(\C)c3cccs3)nnn2-c2nonc2N)cc1,24,13,44*,33,-3
Nc1ccccc1Sc1ccc(C(=O)c2ccccc2C(=O)O)cc1[N+](=O)[O-],-4,0,2,0,1
COc1ccc(-c2nnc(SCC(=O)Nc3ccc(C)c(Cl)c3)nc2-c2ccc(OC)c(OC)c2)cc1OC,-3,0,7,9,0
Cc1ccc(Nc2nc3nonc3nc2Nc2cccc(C(F)(F)F)c2)cc1Cl,-11,5,14,-35*,-3
Oc1ccccc1C1=Nc2ncnn2C(c2ccc(F)cc2)C1 (centres undefined),-1,0,0,-42*,-5
CC(C)c1c(C(=O)N/N=C/c2cccs2)nnn1-c1nonc1N,-2,0,22,24,0
COc1ccc(CNC(=O)C(C)n2ccc3cc(S(=O)(=O)N4CCCC4)ccc32)cc1OC (centres undefined),1,0,0,-15,-3
Cc1ccc(-c2cc(NC(=O)COc3c(C)cc(C)cc3C)on2)cc1,-6,0,3,-21,-2
CC(CNC(=O)CN1C(=O)COc2ccc(S(=O)(=O)N3CCCCCC3)cc21)c1ccccc1 (centres undefined),-3,0,2,-8,-6
Cc1nc(-c2ccccc2)sc1CCNC(=O)C(=O)Nc1ccc2c(c1)OCO2,-3,0,1,6,-5
Cc1ccccc1Nc1cccc2nonc12,-3,10,40*,-5,-7
CCc1ccc2occ(CC(=O)Nc3nnc(SC)s3)c2c1,1,0,3,5,0
O=C(Oc1ccc2c(c1)O/C(=C\c1ccncc1)C2=O)c1ccccc1,3,0,56*,3,-1
O=C(c1ccccc1)N1CCN(Cc2c[nH]c3ccccc23)CC1,-6,0,6,16,-7
CCOC(=O)N1CCN(C(=O)COC(=O)Cc2ccc(OC)cc2)CC1,34*,-1,2,4,-5
Cc1ccc(-c2cc(C(=O)Nc3cc(C)ccc3O)no2)cc1,0,0,3,-8,2
CCCCS(=O)(=O)N1CCCC(C(=O)NCC2CCCO2)C1 (centres undefined),-2,0,-1,-19,-3
COC(=O)C1=NN(C(=O)c2ccc(C)cc2)C(O)(c2ccc(Cl)cc2)C1 (centres undefined),4,6,57*,-3,-7
O=C(NCCc1ccc(Cl)cc1)c1ccc(CS(=O)Cc2ccccc2Cl)o1 (centres undefined),-1,0,7,-15,0
COCCCNC(=O)c1cn(CC(C)C)c(=O)c2c1c1ccccc1n2C,0,-1,-3,-8,-1
COc1ccc(-c2nc(SCC(=O)NCCCc3ccccc3)n[nH]2)cc1,-6,-1,0,-16,-3
Cc1c(S(=O)(=O)Nc2ccc(Br)cc2)c(=O)n(C)c(=O)n1C,35*,0,3,12,3
O=C1CC(c2c[nH]c3ccccc23)C(=O)N1c1ccccc1 (centres undefined),3,0,-1,-34*,-6
Nc1ccc2c(c1)Cc1cc([N+](=O)[O-])ccc1-2,5,44*,122*,-36*,-6
SMILES,TRHR enhancer,TRHR agonist,D1 ag,D1 antag,D1 PAM
CCC1(CC)NC(=O)N(CC(=O)OCC(=O)NC(=O)c2ccccc2OC)C1=O,-8,0,3,8,3
OCCCCNCc1ccc(OCc2ccc(Cl)cc2)cc1,9,1,26,-51*,-5
C#CCOCCOCCOCCNc1nc(N2CCN(C(=O)[C@H]([C@@H](C)CC)n3cc([C@@H](N)CO)nn3)CC2)nc(N2CCN(C(=O)[C@H](CCCCN)n3cc([C@@H](N)C(C)CC)nn3)CC2)n1 (some centres undefined),1,1,-4,7,-4
Cc1ccc(CNC(=O)CN2Cc3ccccc3C2=O)cc1,2,0,0,-37*,-5
COc1ccc(S(=O)(=O)Nc2cccc(-c3ccc(N4CCCCC4)nn3)c2)cc1F,-1,0,3,0,-2
O=C1C(Cl)=C(Nc2ccccc2)C(=O)c2ccccc21,-18,-1,7,-58*,-7
Cc1ccc(/C=N/NC(=O)Cn2nnc(N)n2)cc1,-22,0,1,-74*,-8
COc1ccc(OC)c(CNC(=O)CSc2c3c(nc4cc(Cl)ccc24)CCCC3)c1,-17,-1,4,-23,-2
O=C(NCC1CCCO1)c1cccc(Oc2ccc([N+](=O)[O-])cc2)c1 (centres undefined),3,-1,11,-35*,-6
CC1CCCN(C(=O)C2CCN(S(=O)(=O)c3cccc4nsnc34)CC2)C1 (centres undefined),-8,0,1,-6,-4
CC(Cc1cccs1)NC(=S)Nc1ccc(F)cc1 (centres undefined),-2,2,19,-44*,-5
Fc1ccc(/C=C2\CCCC3=C2NC(=S)NC3c2ccc(F)cc2)cc1 (centres undefined),-2,-1,3,0,-8
O=C(NCc1ccco1)c1ccc2c(c1)N(Cc1ccccc1)C(=O)CS2=O (centres undefined),1,1,1,-6,-7
Cc1n[nH]c(C)c1N1C(=O)c2cccc3c(N4CCCCCC4)ccc(c23)C1=O,6,126*,281*,0,4
CC(=O)Nc1ccc(S(=O)(=O)NCC(=O)OCC(=O)N2CCc3ccccc32)cc1,-1,0,3,7,-1
CC1Cc2cc(S(=O)(=O)NCCc3ccccc3)ccc2N1C(=O)C1CCC1 (centres undefined),0,0,11,-20,-2
CCc1ccc(CNC(=O)c2cccc(-n3c(C)nc4cccnc43)c2)cc1,7,1,11,-25,-3
COc1ccc([C@]23Cc4cc(OC)c(OC)cc4C(O2)c2c(cc(C)oc2=O)O3)cc1,-10,-1,1,-23,-9
Cc1cc(C(=O)CSc2nnc3c(Cl)cc(Cl)cn23)c(C)n1C,-4,0,1,-31*,3
O=C(COC(=O)C1CCC(=O)N1)Nc1cc(Cl)ccc1Cl (centres undefined),8,-1,3,-80*,2
Cc1ccc(-c2csc(N3CCN(c4cc5c(cc4Cl)nc(C)n5CCN4CCCCC4)CC3)n2)cc1,2,0,1,-39*,-11
CSc1ncc(C(=O)Nc2ccccc2C)c(C)n1,5,0,4,-4,-5
